Results filed as inconclusive are left out. Active and inactive are the calls of the source. Calls follow the shape of the dose curve; as a rule, active = well fitted curve in the direction sought with a large enough effect in the repeat runs; inconclusive = weak or mixed curves; inactive = no such curve, though single readings can be large; an effect the other way counts as inactive or inconclusive.
How the values were obtained:
[1] = A CellTox Green Cytotoxicity Assay to monitor cytotoxicity in HEK293 cells - 40 hour (AID 1224871); also: nearly all actives have a fitted effect of over 45% in size
Outline: (§1)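 Dead-cell fluorescence measured kinetically: asymmetric cyanine dye, HEK293, 600 cells/well, 5 h settle, 23 nL cpd/DMSO, 37 C, reads 0–40 h every 8 h.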

[2] = qHTS RealTime-Glo MT Cell Viability Assay in HEK293 cells - 16 hour (AID 1224872); also: top concentration of the series differs between compounds; nearly all actives have a fitted effect of over 50% in size
Outline: (§2)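 Homogeneous bioluminescent viability format in HEK293 cells (600 cells/well). Following 5 h at 37 C/5% CO2, 23 nL compound was pintooled; the signal was measured repeatedly during 40 h incubation.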

[3] = qHTS RealTime-Glo MT Cell Viability Assay in HepG2 cells - 8 hour (AID 1224873); also: nearly all actives have a fitted effect of over 55% in size
Outline: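 Real-time viability: cells seeded at 600 per well together with NanoLuc and cell-permeant prosubstrate, compounds added after 5 h incubation. Luminescence tracked at 0, 8, 16, 24, 32 and 40 h of exposure.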

[4] = qHTS RealTime-Glo MT Cell Viability Assay in HEK293 cells - 40 hour (AID 1224874); details: RealTime-Glo luminescence; max response: hits give low values; also: nearly all actives have a fitted effect of over 50% in size
Outline: (§3)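 600 HEK293 cells per well, dispensed already mixed with RealTime-Glo MT reagents. Compound dosing came 5 h later. The same wells were read for luminescence at 0, 8, 16, 24, 32 and 40 h of exposure at 37 C.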

[5] = A CellTox Green Cytotoxicity Assay to monitor cytotoxicity in HEK293 cells - 24 hour (AID 1224875); also: series mostly up to about 77 µM; nearly all actives have a fitted effect of over 45% in size
Outline: as §1

[6] = A CellTox Green Cytotoxicity Assay to monitor cytotoxicity in HepG2 cells - 16 hour (AID 1224876); also: nearly all actives have a fitted effect of over 45% in size
Outline: (§4)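 First, HepG2 cells (600/well) mixed with reagent were plated; second, after 5 h at 37 C they received compounds via pintool; third, fluorescence was measured at 0 h through 40 h at 8 h intervals.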

[7] = qHTS RealTime-Glo MT Cell Viability Assay in HepG2 cells - 32 hour (AID 1224877); also: nearly all actives have a fitted effect of over 55% in size
Outline: (§5)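 Cell number in HepG2 cultures estimated from NanoLuc luminescence generated by metabolic reduction of a prosubstrate by living cells. The homogeneous, nonlytic format allowed repeated reads at 0, 8, 16, 24, 32 and 40 h of compound exposure.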

[8] = A CellTox Green Cytotoxicity Assay to monitor cytotoxicity in HepG2 cells - 24 hour (AID 1224878); also: nearly all actives have a fitted effect of over 45% in size
Outline: as §4

[9] = A CellTox Green Cytotoxicity Assay to monitor cytotoxicity in HepG2 cells - 40 hour (AID 1224879); also: nearly all actives have a fitted effect of over 40% in size
Outline: as §4

[10] = qHTS RealTime-Glo MT Cell Viability Assay in HEK293 cells - 0 hour (AID 1224880)
Outline: as §3

[11] = A CellTox Green Cytotoxicity Assay to monitor cytotoxicity in HEK293 cells - 32 hour (AID 1224881); also: nearly all actives have a fitted effect of over 40% in size
Outline: as §1

[12] = A CellTox Green Cytotoxicity Assay to monitor cytotoxicity in HepG2 cells - 0 hour (AID 1224882); also: nearly all actives have a fitted effect of over 35% in size
Outline: as §4

[13] = A CellTox Green Cytotoxicity Assay to monitor cytotoxicity in HepG2 cells - 32 hour (AID 1224883); also: nearly all actives have a fitted effect of over 50% in size
Outline: as §4

[14] = A CellTox Green Cytotoxicity Assay to monitor cytotoxicity in HEK293 cells - 8 hour (AID 1224884); also: nearly all actives have a fitted effect of over 35% in size
Outline: as §1

[15] = qHTS RealTime-Glo MT Cell Viability Assay in HepG2 cells - 16 hour (AID 1224885); also: nearly all actives have a fitted effect of over 50% in size
Outline: as §5

[16] = qHTS RealTime-Glo MT Cell Viability Assay in HEK293 cells - 24 hour (AID 1224886)
Outline: as §2

[17] = qHTS RealTime-Glo MT Cell Viability Assay in HEK293 cells - 8 hour (AID 1224887)
Outline: as §3

[18] = A CellTox Green Cytotoxicity Assay to monitor cytotoxicity in HEK293 cells - 16 hour (AID 1224888); also: nearly all actives have a fitted effect of over 35% in size
Outline: as §1

[19] = qHTS RealTime-Glo MT Cell Viability Assay in HepG2 cells - 0 hour (AID 1224889); also: nearly all actives have a fitted effect of over 50% in size
Outline: as §5

[20] = A CellTox Green Cytotoxicity Assay to monitor cytotoxicity in HepG2 cells - 8 hour (AID 1224890); also: nearly all actives have a fitted effect of over 45% in size
Outline: as §4
% is scaled to controls: 0 for no effect and ±100 for the full control effect.

CCC1(c2ccccc2)C(=O)N=C(O)NC1=O (stereo not drawn)
inactive: Potency [1] | Potency [2] | Potency [3] | max response [4] 9.07% | Potency [5] | Potency [6] | Potency [7] | Potency [8] | Potency [9] | outcome [10] | Potency [11] | outcome [12] | Potency [13] | Potency [14] | Potency [15] | Potency [16] | Potency [17] | Potency [18] | Potency [19] | Potency [20]

[O]=[Cd]
inactive: Potency [1] | Potency [2] | Potency [3] | max response [4] 15.5% | Potency [5] | Potency [6] | Potency [7] | Potency [8] | Potency [9] | outcome [10] | Potency [11] | outcome [12] | Potency [13] | Potency [14] | Potency [15] | Potency [16] | Potency [17] | Potency [18] | Potency [19] | Potency [20]

CC(CCc1ccccc1)NC(C)C(O)c1ccc(O)cc1 (stereo not drawn)
inactive: Potency [1] | Potency [2] | Potency [3] | max response [4] -21.9% | Potency [5] | Potency [6] | Potency [7] | Potency [8] | Potency [9] | outcome [10] | Potency [11] | outcome [12] | Potency [13] | Potency [14] | Potency [15] | Potency [16] | Potency [17] | Potency [19] | Potency [20]

CCOP(=S)(OCC)SCSP(=S)(OCC)OCC
inactive: Potency [1] | Potency [2] | Potency [3] | max response [4] 7.42% | Potency [5] | Potency [6] | Potency [7] | Potency [8] | Potency [9] | outcome [10] | Potency [11] | outcome [12] | Potency [13] | Potency [14] | Potency [15] | Potency [16] | Potency [17] | Potency [18] | Potency [19] | Potency [20]

CC(=O)CC(c1ccc(Cl)cc1)c1c(O)c2ccccc2oc1=O (stereo not drawn)
inactive: Potency [1] | Potency [2] | Potency [3] | max response [4] -9.42% | Potency [5] | Potency [6] | Potency [7] | Potency [8] | Potency [9] | outcome [10] | Potency [11] | outcome [12] | Potency [13] | Potency [14] | Potency [15] | Potency [16] | Potency [17] | Potency [18] | Potency [19] | Potency [20]

O=C1CN2CCOC2(c2ccccc2Cl)c2cc(Cl)ccc2N1 (stereo not drawn)
inactive: Potency [1] | Potency [2] | Potency [3] | max response [4] -7.26% | Potency [5] | Potency [6] | Potency [7] | Potency [8] | Potency [9] | outcome [10] | Potency [11] | outcome [12] | Potency [13] | Potency [14] | Potency [15] | Potency [16] | Potency [17] | Potency [18] | Potency [19] | Potency [20]

Cc1ncsc1CCCl
inactive: Potency [1] | Potency [2] | Potency [3] | max response [4] 3.38% | Potency [5] | Potency [6] | Potency [7] | Potency [8] | Potency [9] | outcome [10] | Potency [11] | outcome [12] | Potency [13] | Potency [14] | Potency [15] | Potency [16] | Potency [17] | Potency [18] | Potency [19] | Potency [20]

O=C(Nc1ccccc1)c1ccccc1I
inactive: Potency [1] | Potency [2] | Potency [3] | max response [4] -14.8% | Potency [5] | Potency [6] | Potency [7] | Potency [8] | Potency [9] | outcome [10] | Potency [11] | outcome [12] | Potency [13] | Potency [14] | Potency [15] | Potency [16] | Potency [17] | Potency [19] | Potency [20]

CCOC(=O)CP(=O)(OCC)OCC
inactive: Potency [1] | Potency [2] | Potency [3] | max response [4] 0.417% | Potency [5] | Potency [6] | Potency [7] | Potency [8] | Potency [9] | outcome [10] | Potency [11] | outcome [12] | Potency [13] | Potency [14] | Potency [15] | Potency [16] | Potency [17] | Potency [18] | Potency [19] | Potency [20]

CCOC(=O)C(c1c(O)c2ccccc2oc1=O)c1c(O)c2ccccc2oc1=O
inactive: Potency [1] | Potency [2] | Potency [3] | max response [4] 4.14% | Potency [5] | Potency [6] | Potency [7] | Potency [8] | Potency [9] | Potency [11] | outcome [12] | Potency [13] | Potency [14] | Potency [15] | Potency [16] | Potency [17] | Potency [18] | Potency [20]

CC(C)CC#N
inactive: Potency [1] | Potency [2] | Potency [3] | max response [4] 8.82% | Potency [5] | Potency [6] | Potency [8] | Potency [9] | outcome [10] | Potency [11] | outcome [12] | Potency [13] | Potency [14] | Potency [15] | Potency [16] | Potency [17] | Potency [19] | Potency [20]

COP(=S)(OC)Oc1c(Cl)cc(C)cc1Cl
inactive: Potency [1] | Potency [2] | Potency [3] | max response [4] 0.348% | Potency [5] | Potency [6] | Potency [7] | Potency [8] | Potency [9] | outcome [10] | Potency [11] | outcome [12] | Potency [13] | Potency [15] | Potency [16] | Potency [17] | Potency [18] | Potency [19] | Potency [20]

CNC(=O)Oc1ccccc1C1OCCO1
inactive: Potency [1] | Potency [2] | Potency [3] | max response [4] -0.764% | Potency [5] | Potency [6] | Potency [7] | Potency [8] | Potency [9] | outcome [10] | Potency [11] | Potency [13] | Potency [14] | Potency [15] | Potency [16] | Potency [17] | Potency [18] | Potency [19] | Potency [20]

O=NN1CCN(N=O)CC1
inactive: Potency [1] | Potency [2] | Potency [3] | max response [4] -6.3% | Potency [5] | Potency [6] | Potency [7] | Potency [8] | Potency [9] | outcome [10] | Potency [11] | Potency [13] | Potency [15] | Potency [16] | Potency [17] | Potency [18] | Potency [19] | Potency [20]

C#CCN1C(=O)COc2cc(F)c(N3C(=O)C4=C(CCCC4)C3=O)cc21
inactive: Potency [1] | Potency [2] | Potency [3] | max response [4] 2.01% | Potency [5] | Potency [6] | Potency [7] | Potency [8] | Potency [9] | outcome [10] | Potency [11] | outcome [12] | Potency [13] | Potency [15] | Potency [16] | Potency [17] | Potency [19] | Potency [20]

— PubChem BioAssay (Tox21)
